Bioassay records (PubChem BioAssay)
The list is not random: actives were taken first. Their share in the collection is about 0.45%.
S-ASM inh – human S-ASM enzyme inhibition; 340,000 tested, 0.006% active; placental ASM, HMU-PC fluorogenic substrate, 60 min; AID 504937; Potency, µM (series often up to 57.5 µM), inactives show at the highest dose activity change, negative = inhibition, usual class: inhibitors; further: potency means the concentration at half of the fitted maximal effect
Target sequence (P17405 47-631 limits assumed): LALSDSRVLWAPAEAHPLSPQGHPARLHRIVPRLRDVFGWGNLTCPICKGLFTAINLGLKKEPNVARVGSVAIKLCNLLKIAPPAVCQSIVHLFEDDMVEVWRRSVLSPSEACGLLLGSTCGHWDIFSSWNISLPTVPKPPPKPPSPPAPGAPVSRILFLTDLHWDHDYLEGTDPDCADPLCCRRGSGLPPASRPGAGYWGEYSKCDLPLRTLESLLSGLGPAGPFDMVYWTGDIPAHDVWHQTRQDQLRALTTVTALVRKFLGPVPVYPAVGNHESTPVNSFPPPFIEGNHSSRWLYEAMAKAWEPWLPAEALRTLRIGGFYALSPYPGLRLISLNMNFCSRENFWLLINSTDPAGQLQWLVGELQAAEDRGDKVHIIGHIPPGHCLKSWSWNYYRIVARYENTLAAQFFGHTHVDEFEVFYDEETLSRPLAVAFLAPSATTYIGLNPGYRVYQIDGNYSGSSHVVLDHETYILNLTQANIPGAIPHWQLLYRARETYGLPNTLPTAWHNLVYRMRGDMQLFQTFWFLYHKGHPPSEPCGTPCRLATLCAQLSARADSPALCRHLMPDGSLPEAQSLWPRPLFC
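Fluorogenic HMU-PC substrate (9 uM final) is turned over by placental ASM in 60 min at 37 C after a 10 min compound preincubation. Reaction ended by alkaline stop (pH 10), with fluorescence read at 386/447 nm.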
Menin MLL FP FL – displaces fluorescein MLL peptide from human menin | Fluorescence polarization, fluorescein-MLL peptide displacement from menin | FP activity change, % at 61.4 µM | 290,000 tested, under 10 active | AID 1766; active means well fitted curve in the direction sought with a large enough effect in the polarisation, not every such curve was filed as active; inconclusive means small, poorly fitted or top-dose-only effect, or effect the other way, or a change in a side signal; inactive means no such curve, though single readings can be large or run the other way; the % refers to the polarisation; further: % of control where 0% means no effect
Menin-MLL TR inh – menin-MLL binding inhibition, Texas Red mutant peptide; O00255; Menin + Texas Red MLL mutant peptide, fluorescence polarization; Potency, µM (doses to about 61.6 µM), for the others: top-dose FP activity change, negative = inhibition, most hits filed as inhibitors; 270,000 tested, 0.23% active; AID 1768; active means well fitted inhibition curve with a large enough effect in the polarisation, with a control signal flat, not every such curve was filed as active; inconclusive means small, poorly fitted or top-dose-only effect, or effect the other way, or a change in a side signal; inactive means no such curve, though single readings can be large or run the other way; the % refers to the polarisation; further: potency means the concentration at half of the fitted maximal effect; % of control where 0% means no effect
pAkt inh – Akt phosphorylation inhibition | Neuro2A IGF-stimulated pAkt S473 HTRF, 20 min; active compounds read low | activity change, % for hits at 50 µM | 360,000 tested, 0.32% active | AID 651550; in the data active means activity change below about -80%; inconclusive means mostly about -51% to -80%; further: on the % scale 0 is the no-effect control and ±100 the full control effect
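Single-point screen (50 µM final compound) in Neuro2A cells stimulated 20 min with 6 nM IGF at 37 deg C. After lysis, Ser473-phosphorylated Akt read by HTRF (ex 330 nm, em 615/665 nm) as the 665/615 ratio.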
MBNL1-CUG inh – inhibitors of human MBNL1 binding to CUG repeat RNA | Q9NR56 | TR-FRET MBNL1-His/biotin-(CUG)12 binding, 665/545 ratio | Potency, µM (titrated, usually from 57.5 µM), without a hit: top-dose activity change, negative = inhibition, usual class: inhibitors | 280,000 tested, 0.036% active | AID 2675; active means well fitted inhibition curve with a large enough effect in the signal ratio, with a control signal flat, not every such curve was filed as active; inconclusive means small, poorly fitted or top-dose-only effect, or effect the other way, or a change in a side signal; inactive means no such curve, though single readings can be large or run the other way; the % refers to the signal ratio; further: potency means the concentration at half of the fitted maximal effect; on the % scale 0 is the no-effect control and ±100 the full control effect
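Compounds (final 92 nM to 58 uM) are added to His-tagged MBNL1 and biotin-(CUG)12, then terbium anti-His antibody and streptavidin-XL665 (5 nM final). After 60 min at room temperature, the 665/545 nm ratio is read.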
MLL CXXC-DNA inh – MLL CXXC-DNA interaction inhibition; 290,000 tested, 0.037% active; MLL-CXXC / FITC-HOXA9 DNA fluorescence polarization; Potency, µM (titrated, usually from 115 µM), for inactives: top-dose activity change, negative = inhibition, hits mostly inhibitors; Q03164; active means well fitted inhibition curve with a large enough effect in the polarisation, with a control signal flat, not every such curve was filed as active; inconclusive means small, poorly fitted or top-dose-only effect, or effect the other way, or a change in a side signal; inactive means no such curve, though single readings can be large or run the other way; the % refers to the polarisation; further: potency means the concentration at half of the fitted maximal effect
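Steps: dispense CXXC domain solution (7 uM) → pin compounds or unlabeled HOX-A9 DNA control → 5 min ambient → add FLSN-HOX-A9 solution (50 nM) → spin → 30 min ambient → fluorescence polarization. Tris pH 7.5/NaCl/DTT/BSA buffer.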
MBNL1-CUG FRET – confirmation of inhibitors of human MBNL1-poly(CUG) RNA binding. shares compounds with MBNL1-CUG inh. TR-FRET MBNL1-His / biotin-(CUG)12 binding, 60 min. 140 tested, 50% active. Potency, µM (highest dose often 57.6 µM), for inactives: at the top dose activity change, negative = inhibition, usual class: inhibitors
MBNL1-CUG Alpha – MBNL1-CUG RNA binding inhibition, AlphaScreen validation. 140 tested, 30% active. AlphaScreen MBNL1-His / biotin-(CUG)12 binding. shares compounds with MBNL1-CUG inh. Potency, µM (highest dose often 57.7 µM), for inactives: at the top dose activity, negative = inhibition, actives largely listed as inhibitors
MBNL1 HTRF CS – counter-screen for MBNL1-poly(CUG) RNA binding inhibitors; 120 tested, 20% active; His-Menin/biotin-MLL peptide TR-FRET counterscreen; AID 651843; Potency, µM (highest dose often 57.6 µM), without a hit: top-dose activity, negative = inhibition, most hits filed as inhibitors; shares compounds with MBNL1-CUG inh
* = called active by the depositor; i = inactive; ? = inconclusive; . = not tested or not shown. Unless noted, the call rests on the fitted dose curve; in most records, active means well fitted curve in the direction sought with a large enough effect; inconclusive means small, poorly fitted or top-dose-only effect, or another doubt; inactive means no such curve, though single readings can be large; an effect the other way counts as inactive or inconclusive.

SMILES	S-ASM inh	Menin MLL FP FL	Menin-MLL TR inh	pAkt inh	MBNL1-CUG inh	MLL CXXC-DNA inh	MBNL1-CUG FRET	MBNL1-CUG Alpha	MBNL1 HTRF CS
Cn1c(SCC(=O)Nc2ccc3cn[nH]c3c2)nnc1-c1cccs1	-3%	0	9%	i	-1%	2%	.	.	.
CC(Sc1ncc(C#N)c(N)n1)C(=O)Nc1ccccc1 (stereo not drawn)	1%	1	27%	i	40µM*	-1%	-1%	?	-2%
Cn1nccc1NC(=O)Nc1ccc(Cl)cc1	5%	3	.	i	40µM*	?	10µM*	0%	?
CNC[C@H](O)c1ccc(O)c(O)c1	-4%	?	12%	i	22µM*	?	-14%	-2%	4%
O=C(O)c1cccc(S(=O)(=O)Nc2ccc3[nH]c(=O)[nH]c3c2)c1	12%	-2	.	i	-3%	9%	.	.	.
Cc1cc(Nc2ccccc2)nc(NCc2ccccc2)n1	-7%	3	1%	i	40µM*	0%	?	3.7µM*	-12%
O=C(CN1C(=O)C2CCCCC2C1=O)Nc1cccc(C(F)(F)F)c1 (stereo not drawn)	-5%	.	.	i	.	.	.	.	.
O=C1NC(=S)S/C1=C\c1ccc2ccccc2c1	-13%	?	?	i	-3%	?	.	.	.
COCCNC(=O)CCC1CCN(C/C=C/c2ccccc2OC)CC1	-2%	5	-19%	i	-34%	-7%	-20%	?	5%
CCCN1C[C@H](CSC)C[C@@H]2c3cccc4[nH]cc(c34)C[C@H]21	10%	-1	-2%	i	?	7%	?	-42%	.
COc1cc2c(C#N)c(N3CCCCC3)nc(N)c2c(N)n1	159%	1	?	?	5%	-15%	9%	13%	2%
COC(=O)C(=Nc1ccccc1)/C(C(=O)C(=O)N(C)c1ccccc1)=C(\O)c1ccccc1	6%	-1	.	i	11%	-3%	.	.	.
Cc1oc2nc(SCCCC(=O)NCCO)nc(N)c2c1C	1%	-2	8%	i	20µM*	0%	?	?	-3%
O=C1Cc2ccccc2C(=O)N1Cc1ccccc1	52%	2	?	i	25µM*	4%	-9%	?	3%
O=C(NCCS(=O)(=O)N1CCN(c2ccccc2)CC1)C1CC(=O)N(c2ccccc2)C1 (stereo not drawn)	-2%	1	36%	.	2%	-5%	.	.	.
CCN(C(=O)CSc1n[nH]c(-c2cc(Cl)ccc2OC)n1)C1CCS(=O)(=O)C1 (stereo not drawn)	-1%	.	.	i	.	.	.	.	.
CCOC(=O)/C(=N\Nc1ccccc1Cl)N1CC(C)OC(C)C1 (stereo not drawn)	-4%	0	.	i	0.025µM*	-19%	-4%	-6%	-1%
O=C1C(SCCO)=C(SCCO)C(=O)c2ccccc21	0%	.	.	i	?	31%	5µM*	10µM*	.
CCOc1ccc2[nH]c(=O)c(C(c3nnnn3Cc3ccco3)N3CCN(C)CC3)cc2c1 (stereo not drawn)	479%	1	2%	i	?	-21%	-6%	-10%	4%
O=C(COC(=O)c1ccccc1Oc1ccccc1)NC1CC1	0%	-1	-9%	i	-5%	4%	.	.	.
CSCCC(NC(=O)c1ccccc1)C(=O)O (stereo not drawn)	8%	-3	8%	i	0%	7%	.	.	.
Cc1cc(C(=O)NCC(=O)OCC(=O)N(C)C2CCCCC2)ccc1[N+](=O)[O-]	5%	1	-5%	i	?	5%	.	.	.
Cc1cc2c(c(=O)n1CCN(C)C)C(c1ccccc1Br)C(C#N)=C(N)O2 (stereo not drawn)	-1%	-4	2%	i	10µM*	-15%	13µM*	-7%	26µM*
COc1ccc(-c2noc(Cc3cccs3)n2)cc1	0%	2	1%	.	-1%	4%	.	.	.
Cc1ccc(NC2c3ncccc3C(=O)N2Cc2cccs2)cc1 (stereo not drawn)	-1%	2	0%	i	40µM*	6%	52µM*	26µM*	-4%
CC1=C(C(N)=O)C(c2cccnc2)n2nc(SCc3ccccc3Cl)nc2N1 (stereo not drawn)	-2%	-3	16%	i	25µM*	2%	2%	-4%	0%
COC(=O)c1sccc1NC(=O)CSc1nnnn1-c1ccccc1F	-1%	8	?	i	11%	3%	.	.	.
O=c1[nH]c(Nc2ccc(F)cc2)cc2ccccc12	193%	?	-9%	i	.	-1%	33µM*	13µM*	2%
O=C(OC[C@H]1O[C@@H](OC(=O)c2cc(O)c(O)c(OC(=O)c3cc(O)c(O)c(O)c3)c2)[C@H](OC(=O)c2cc(O)c(O)c(OC(=O)c3cc(O)c(O)c(O)c3)c2)[C@@H](OC(=O)c2cc(O)c(O)c(OC(=O)c3cc(O)c(O)c(O)c3)c2)[C@@H]1OC(=O)c1cc(O)c(O)c(OC(=O)c2cc(O)c(O)c(O)c2)c1)c1cc(O)c(O)c(OC(=O)c2cc(O)c(O)c(O)c2)c1	.	.	.	.	.	.	.	.	37µM*
